Source: PubChem BioAssay (National Center for Advancing Translational Sciences (NCATS))
Pf growth 48h: inhibits P. falciparum growth in the first generation, 48 h; P. falciparum luciferase growth in erythrocytes, 48 h; Potency, µM (doses to about 28.7 µM), for inactives: at the top dose activity change, negative = inhibition, actives largely listed as inhibitors; hit rate 5.9% among 310,000; further: potency means the concentration at half of the fitted maximal effect; on the % scale 0 is the no-effect control and ±100 the full control effect
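In quantitative HTS format, infected erythrocytes bearing luciferase-reporter parasites were treated for a single generation at 37 C. Luminescence after adding detection reagent served as the growth measure.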
SARS PLpro yeast: inhibitors of SARS-CoV papain-like protease in yeast | AID 485353 | Potency, µM (titrated, usually from 32.9 µM), for inactives: at the top dose activity, positive = growth rescue, hits mostly activators | hit rate 0.19% among 330,000 | S. cerevisiae expressing SARS-CoV PLpro, growth rescue; calls by dose curve; further: potency means the concentration at half of the fitted maximal effect; 0% is about no effect; nearly all actives have a fitted effect of over 55% in size
HCV inh: inhibitors of hepatitis C virus infection. hit rate 3.4% among 340,000. AID 651820. Potency, µM (series often up to 41.8 µM), without a hit: at the highest dose activity change, negative = inhibition, hits mostly inhibitors. Huh7.5.1 HCVcc-Cre infection, luciferase reporter, 44 h; further: potency means the concentration at half of the fitted maximal effect; on the % scale 0 is the no-effect control and ±100 the full control effect
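Cells (1,000/well) were plated 4 h before compound, then infected with HCVcc-Cre virus (~0.5 moi). After 44 h further culture, infection was read as luciferase luminescence following a 15 min substrate incubation at room temperature.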
Sm TGR inh: S. mansoni TGR enzyme inhibition; purified TGR, DTNB reduction, TNB absorbance 405 nm; Potency, µM (top dose mostly 114 µM), for the others: at the top dose activity change, negative = inhibition, hits mostly inhibitors; hit rate 3% among 360,000; further: potency means the concentration at half of the fitted maximal effect; on the % scale 0 is the no-effect control and ±100 the full control effect; nearly all actives have a fitted effect of over 60% in size
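Kinetic colorimetric format: TGR-catalysed, NADPH-driven DTNB reduction monitored via TNB absorbance. Enzyme dispensed at 20 nM; compound exposure 15 min at room temperature before reaction start.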
Pf growth 96h: P. falciparum growth inhibition at 96 hours; AID 504834; hit rate 6.9% among 320,000; P. falciparum luciferase reporter growth, 96 h; Potency, µM (titrated, usually from 28.7 µM), inactives show at the top dose activity change, negative = inhibition, hits mostly inhibitors; further: potency means the concentration at half of the fitted maximal effect; on the % scale 0 is the no-effect control and ±100 the full control effect
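96 h incubation, 37 C, 5% CO2, of luciferase-reporter P. falciparum-infected RBCs (2% hematocrit, 0.05% parasitemia final) with test compounds; endpoint luminescence.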
HCMV inh: inhibitors of human cytomegalovirus. AID 1259415. hit rate 4.5% among 410,000. HFF cells, HCMV-luciferase reporter, 72 h; active compounds read low. activity change, negative = inhibition, % at 57.5 µM; in the data active means activity change below about -60%; inconclusive means no clear call, values can overlap the other calls; inactive means above about -39%; further: on the % scale 0 is the no-effect control and ±100 the full control effect
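Human foreskin fibroblasts infected with luciferase-reporter HCMV at MOI 1 PFU/cell, compounds at two doses. Luciferase measured 72 h post infection; normalized to buffer-only basal and Salinomycin (10uM) controls.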
The depositor's hits bear a star; ! = not confirmed by another sample. A selection: hits, their analogues and other compounds. The true share with any hit is near 15%. Unless noted, the call rests on the fitted dose curve; in most records, active means well fitted curve in the direction sought with a large enough effect; inconclusive means small, poorly fitted or top-dose-only effect, or another doubt; inactive means no such curve, though single readings can be large; an effect the other way counts as inactive or inconclusive.

For CCOc1ccccc1NC(=O)c1cc(S(=O)(=O)N2CCOCC2)ccc1C the results were Pf growth 48h -10.1%, SARS PLpro yeast 1.5%, HCV inh 9.6%, Sm TGR inh 0.6%, Pf growth 96h 11.7µM* and HCMV inh 0.1.
Screening CN(C(=O)COC(=O)CNC(=O)c1sc2ccccc2c1Cl)c1ccccc1 returned Pf growth 48h -11.6%, SARS PLpro yeast 11.3%, HCV inh 5.6%, Sm TGR inh 4.4%, Pf growth 96h 1.6% and HCMV inh inconclusive.
O=C(CCCSc1ccccc1)Nc1nc(-c2ccccn2)cs1 was read as SARS PLpro yeast -11.0%, HCV inh inconclusive, Sm TGR inh -5.7%, Pf growth 96h 7.38µM* and HCMV inh -0.7.
`O=S1(=O)N[C@@H](Cc2ccccc2)COc2cc(NC3CC3)ccc21` gave HCMV inh -8.5.
`CC(=O)c1cccc(NC(=O)Nc2ccc3c(c2)N(C)C(=O)CS3)c1` gave Pf growth 48h inconclusive, SARS PLpro yeast 1.6%, HCV inh 3.16µM*, Sm TGR inh 4.5%, Pf growth 96h -7.7% and HCMV inh inconclusive.
For CC(=O)Nc1ccccc1-c1nc2cc(C#N)c(C#N)cc2[nH]c1=O the results were SARS PLpro yeast -1.1%, HCV inh inconclusive, Sm TGR inh inconclusive, Pf growth 96h 106.1% and HCMV inh 0.8.
O=C(c1cccc(C(F)(F)F)c1)N1CCN(CCc2ccccc2)CC1 was read as Pf growth 48h inconclusive, SARS PLpro yeast 2.6%, HCV inh 1.8%, Sm TGR inh -0.2%, Pf growth 96h 25.4% and HCMV inh 16.6.
Screening Nc1cc(=O)[nH]c(SCC(=O)N2CCCC2)n1 returned SARS PLpro yeast 2.3%, HCV inh 15.5% and HCMV inh 3.0.
Screening Cc1ccc(COC(=O)c2cc([N+](=O)[O-])ccc2N2CCOCC2)cc1 returned Pf growth 48h inconclusive, SARS PLpro yeast -12.4%, Sm TGR inh 19.5%, Pf growth 96h inconclusive and HCMV inh -63.3*.
For COc1ccc(C=Cc2ccc3ccccc3n2)c(OC)c1 the results were HCMV inh -87.6*.
Cn1nc(C(F)(F)F)c(-c2ccc(Br)cc2)c1NC(=O)Nc1ccc(F)cc1F was read as Pf growth 48h inconclusive, SARS PLpro yeast -7.2%, HCV inh inconclusive, Sm TGR inh 9.8%, Pf growth 96h -12.3% and HCMV inh -92.3*.
`COc1cccc(/C=N/Nc2nc3ccccc3n3cnnc23)c1O` gave Pf growth 48h inconclusive, SARS PLpro yeast 14.2%, HCV inh inconclusive, Sm TGR inh -10.7%, Pf growth 96h inconclusive and HCMV inh -102.9*.
Screening O=C(CN1C(=O)/C(=C/c2ccccc2Cl)SC1=S)NC1C=CS(=O)(=O)C1 (stereo not drawn) returned Pf growth 48h 35.2%, SARS PLpro yeast 2.4%, HCV inh -0.3%, Sm TGR inh -3.3%, Pf growth 96h 2.1% and HCMV inh -64.4*.
Screening COc1cc2c(cc1NC(=S)Nc1cccc(C)c1)oc1ccccc12 returned Pf growth 48h 40.4%, SARS PLpro yeast -6.1%, HCV inh 8.91µM*, Sm TGR inh -10.3% and HCMV inh 31.7.
COC(=O)c1ccc(Cn2cnc3c(sc4nc(N5CCOCC5)c5c(c43)CCCC5)c2=O)o1 was read as Pf growth 48h 1.65µM*, SARS PLpro yeast -6.2%, HCV inh 11.2µM*!, Sm TGR inh inconclusive, Pf growth 96h 26.1% and HCMV inh 0.2.
Cc1ccc2cc(CCNC(=O)c3ccc(S(=O)(=O)N4CCCCC4)cc3)c(=O)[nH]c2c1 was read as Pf growth 48h inconclusive, SARS PLpro yeast -0.1%, HCV inh inconclusive, Sm TGR inh 0.0%, Pf growth 96h inconclusive and HCMV inh inconclusive.
For Cc1cc(-c2ccccc2)nc(N/N=C/c2ccc(O)cc2O)n1 the results were Pf growth 48h inconclusive, SARS PLpro yeast -14.0%, HCV inh 10µM*, Sm TGR inh 6.4%, Pf growth 96h -10.5% and HCMV inh -17.0.
For O=C1CC(c2ccc(Cl)cc2)CC(O)=C1C=NCCO (stereo not drawn) the results were Pf growth 48h 19.4%, SARS PLpro yeast 2.9%, HCV inh -5.1%, Sm TGR inh 1.6%, Pf growth 96h 61.9% and HCMV inh 9.8.
Screening COCCCNC(=O)c1ccc2c(c1)N=C(C)c1c(C)ccc(C)c1S2 returned Sm TGR inh 0.1%.
`O=C(NC1CC1)C1CCN(C2CCN(C(=O)/C=C/c3ccc(F)cc3)CC2)CC1` gave Pf growth 48h 19.6%, SARS PLpro yeast 0.9%, HCV inh 3.3%, Sm TGR inh 0.1%, Pf growth 96h -29.1% and HCMV inh -25.2.
Screening Cc1ccc(NC(=O)c2ccc3nsnc3c2)c(C)c1 returned Pf growth 48h 82.5%, SARS PLpro yeast -2.6%, HCV inh -2.8%, Sm TGR inh 2.1%, Pf growth 96h inconclusive and HCMV inh -15.1.
`CCN1C(=O)[C@@H]2Cc3c([nH]c4ccccc34)C(c3ccc(OC)cc3)N2C1=S` (stereo partly drawn) gave Pf growth 48h 14.7µM*, SARS PLpro yeast -1.2%, HCV inh inconclusive, Sm TGR inh -6.6% and Pf growth 96h inconclusive.
`Cc1cc(N2CCOCC2)nc2ccc(NC(=O)CCC(=O)N3CCCCC3)cc12` gave Pf growth 48h 0.0%, SARS PLpro yeast 0.0%, HCV inh -26.4%, Sm TGR inh 12.1%, Pf growth 96h 0.0% and HCMV inh 146.3.
Screening COc1ncnc2c1ncn2CCCNCc1ccccn1 returned HCMV inh -12.4.
COc1cccc(CNC(=O)CSc2ncc(S(=O)(=O)c3ccc(Br)cc3)c(=O)[nH]2)c1 was read as Sm TGR inh 0.6% and HCMV inh -10.2.
`COc1cc2c(cc1NC(=S)Nc1ccccc1C)oc1ccccc12` gave Pf growth 48h 35.1%, SARS PLpro yeast -7.0%, HCV inh inconclusive, Sm TGR inh 11.0% and HCMV inh 21.1.
Nc1ccccc1-n1nc2ccc3ccccc3c2n1 was read as HCMV inh 243.5.
For CCCCOc1c(Cl)cc(CNC(C)(C)CO)cc1OCC the results were Pf growth 48h inconclusive, SARS PLpro yeast 4.2%, HCV inh inconclusive, Sm TGR inh -16.5%, Pf growth 96h 14.3% and HCMV inh -8.5.
`COc1ccc(OC)c(/C=C/c2ccc3cccc(O)c3n2)c1` gave Pf growth 48h 4.15µM*, SARS PLpro yeast -5.0%, Sm TGR inh -18.3%, Pf growth 96h 38.8% and HCMV inh -65.4*.
